For 8 compounds, Potency and outcome results are on record in PubChem BioAssay (Tox21).

Values joined by “and” are separate entries in the source; they are usually repeats but may differ in a detail not shown here. Equal values may be shown once. Inconclusive results are not listed. Active and inactive are the calls of the source. Unless noted, the call rests on the fitted dose curve; in most records, active means well fitted curve in the direction sought with a large enough effect in the repeat runs; inconclusive means weak or mixed curves; inactive means no such curve, though single readings can be large; an effect the other way counts as inactive or inconclusive.

Assay [1] can be described thus: qHTS assay to identify small molecule agonists of the androgen receptor (AR) signaling pathway in the presence of an antagonist - cell viability counter screen (AID 1259379).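 Further: MDA-kb2 human breast cancer cells carrying an MMTV luciferase reporter; series mostly up to about 92 µM; nearly all actives have a fitted effect of over 25% in size.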 The gist of the method: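 Each compound was tested at 15 concentrations on MDA-kb2 cells in the presence of 3.0uM nilutamide. Viability was measured by CellTiter-Fluor fluorescence after a 16 hr incubation at 37C in a CO2-free atmosphere.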

Assay [2] can be described thus: qHTS assay to identify small molecule agonists of the estrogen receptor beta (ER-beta) signaling pathway - cell viability counter screen (AID 1259380). Further: nearly all actives have a fitted effect of over 30% in size. Further: potency means the concentration at half of the fitted maximal effect. In short, it runs like this: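 Compounds dissolved in DMSO were pin-transferred onto ER-beta-UAS-bla HEK293T cells that had settled 6 hr, and exposure ran 16 hr at 37C. Following the reporter read, CellTiter-Glo luminescence after 30 min at room temperature indicated cytotoxicity.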

Assay [3] addresses Estrogen receptor (Homo sapiens) (UniProt P03372). Briefly: qHTS assay to identify small molecule agonists of the estrogen receptor alpha (ER-alpha) signaling pathway in the presence of an antagonist (AID 1259383; calls by dose curve; further: nearly all actives have a fitted effect of over 15% in size; further: potency means the concentration at half of the fitted maximal effect; on activation: top concentration of the series differs between compounds). The gist of the method: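 Luminescent ERE-luciferase reporter, VM7Luc4E2 cells (endogenous ER-alpha); 10.0nM ICI-182,780 final; 15-point compound titration; 22hr at 37C; ONE-Glo, 30min RT.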
(In general: In qHTS, concentration-response curves come from the screen itself.)

Assay [4] can be described thus: qHTS assay to identify small molecule agonists or antagonists of the thyroid stimulating hormone receptor (TSHR) signaling pathway - wild type cell line counter screen (AID 1259384; calls by dose curve). In short, it runs like this: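 Wild-type HEK293 cells were plated 18 h at 37 C/5% CO2, pin-dosed with compound plus Ro20-1724 medium, held 30 min at room temperature, then given cAMP-d2 and anti-cAMP-cryptate; fluorescence was read after 1 h. Fifteen concentrations, triplicate.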

Assay [5] addresses Thyrotropin receptor (Homo sapiens) (UniProt P16473). Briefly: qHTS assay to identify small molecule antagonists of the thyroid stimulating hormone receptor (TSHR) signaling pathway (AID 1259385; calls by dose curve; further: nearly all actives have a fitted effect of over 20% in size). In short, it runs like this:
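TSHR-HEK293 cells were plated and held 18 h at 37C/5% CO2, then given compound plus Ro20-1724 and stimulated with TSH at 1.5 ng/mL final. After 30 min at room temperature, cAMP was detected with cAMP-d2/anti-cAMP-cryptate (1 h) by fluorescence.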

A short description of assay [6]: qHTS assay to identify small molecule agonists of the estrogen receptor alpha (ER-alpha) signaling pathway in the presence of an antagonist - cell viability counter screen (AID 1259386).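 Further: cells exposed to compounds for 22 h at 37 °C before the viability read; nearly all actives have a fitted effect of over 30% in size.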 Further: potency means the concentration at half of the fitted maximal effect. In short, it runs like this: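 Using estrogen-depleted VM7Luc4E2 cells, the 15-concentration compound series was applied together with 10.0nM ICI-182,780 and incubated 22hr at 37C/5% CO2. Cell viability was then scored by CellTiter-Fluor.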

In assay [7] the target is Progesterone receptor (Homo sapiens) (UniProt P06401). Nature of the assay: qHTS assay to identify small molecule agonists of the progesterone receptor (PR) signaling pathway (AID 1346784; calls by dose curve; further: nearly all actives have a fitted effect of over 30% in size). The gist of the method:
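Fluorescence from LiveBLAzer B/G FRET substrate cleavage (2 hr, RT) reported PR activation in PR-UAS-bla HEK 293T cells treated 16 hr at 37C/5% CO2 with compounds; medium contained 2% charcoal-stripped FBS.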

The nature of assay [8]: qHTS assay to identify small molecule antagonists of the TGF-beta/Smad signaling pathway - cell viability counter screen (AID 1346824). Further: nearly all actives have a fitted effect of over 50% in size. Further: potency means the concentration at half of the fitted maximal effect. In short, it runs like this: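 SBE-bla HEK 293T cells were plated overnight at 37 C, then given compounds in DMSO plus TGF-beta1 (added as 0.25 ng/mL solution) for 5 hr. After the bla read, CellTiter-Glo was added to the same wells and luminescence read after 30 min at room temperature.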

Assay [9] is described as follows: qHTS assay to identify small molecule agonists of the TGF-beta/Smad signaling pathway - cell viability counter screen (AID 1346829). Further: nearly all actives have a fitted effect of over 45% in size. Further: potency means the concentration at half of the fitted maximal effect. In short, it runs like this:
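Here the cytotoxicity of library compounds is measured in SBE-bla HEK 293T cells treated for 5 hr, using CellTiter-Glo added to wells already read for the beta-lactamase reporter.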

Assay [10] is described as follows: qHTS assay to identify small molecule agonists of the TGF-beta/Smad signaling pathway (AID 1346859; active means well fitted activation curve with a large enough effect in the signal ratio in the repeat runs, not every such curve was filed as active; the % refers to the signal ratio; further: series mostly up to about 77 µM). The gist of the method: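 After overnight seeding, SBE-bla HEK 293T cells are dosed with compounds in DMSO and kept 5 hr at 37 C, 5% CO2. LiveBLAzer-type FRET substrate is then applied for 2 hr at room temperature.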
In assay [11] the target is Thyrotropin-releasing hormone receptor (Homo sapiens) (UniProt P34981). Briefly: qHTS assay to identify small molecule agonists of the thyrotropin-releasing hormone receptor (TRHR) signaling pathway (AID 1346891; calls by dose curve;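 further: HEK293 cells expressing TRHR with calcium dye readout; series mostly up to about 58 µM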). In short, it runs like this:
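Compounds were tested as agonists at 15 concentrations, in triplicate, on TRHR-Hek293 cells; calcium-sensitive dye fluorescence was recorded for 3 min following addition.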

Assay [12] is described as follows: Human pregnane X receptor (PXR) small molecule agonists, qHTS cell viability counter screen (AID 1346977). Further: nearly all actives have a fitted effect of over 50% in size. Further: potency means the concentration at half of the fitted maximal effect. In short, it runs like this:
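Viability counter screen: CellTiter-Fluor signal in PXR-Luc HepG2 cells, 24hr compound exposure, 37C, 5% CO2.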

Assay [13] is described as follows: Caspase-3/7 induction in HepG2 cells by small molecules, qHTS assay (AID 1346978). Further: nearly all actives have a fitted effect of over 15% in size. The gist of the method:
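Wild-type HepG2 cells (2,000/well) were settled 5 h at 37 C, 5% CO2, then exposed to compounds in DMSO for 17 h. Caspase-3/7 activity was read by luminescence 30 min after adding Caspase-Glo 3/7 reagent at room temperature.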

The nature of assay [14]: qHTS assay to identify small molecule antagonists of the estrogen receptor beta (ER-beta) signaling pathway - cell viability counter screen (AID 1259382). Further: nearly all actives have a fitted effect of over 55% in size. Further: potency means the concentration at half of the fitted maximal effect. The gist of the method:
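CellTiter-Glo ATP luminescence measured after the LiveBLAzer read in the same wells; ER-beta-UAS-bla HEK293T cells, 16 hr compound treatment with 1nM 17-beta-estradiol agonist at 37C, 5% CO2.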

In assay [15] the target is Progesterone receptor (Homo sapiens) (UniProt P06401). Briefly: qHTS assay to identify small molecule antagonists of the progesterone receptor (PR) signaling pathway (AID 1346795; active means well fitted inhibition curve with a large enough effect in the signal ratio in the repeat runs, not every such curve was filed as active; the % refers to the signal ratio; further: potency means the concentration at half of the fitted maximal effect). The gist of the method: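 Fluorescence intensity measured 2 hr after adding beta-lactamase FRET substrate to PR-UAS-bla HEK293T cells that had been co-treated 16 hr with compound and 1 nM R5020 (final concentration) in 2% charcoal-stripped FBS.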
Sequence of Progesterone receptor (Homo sapiens) (P06401 whole entry, looked up): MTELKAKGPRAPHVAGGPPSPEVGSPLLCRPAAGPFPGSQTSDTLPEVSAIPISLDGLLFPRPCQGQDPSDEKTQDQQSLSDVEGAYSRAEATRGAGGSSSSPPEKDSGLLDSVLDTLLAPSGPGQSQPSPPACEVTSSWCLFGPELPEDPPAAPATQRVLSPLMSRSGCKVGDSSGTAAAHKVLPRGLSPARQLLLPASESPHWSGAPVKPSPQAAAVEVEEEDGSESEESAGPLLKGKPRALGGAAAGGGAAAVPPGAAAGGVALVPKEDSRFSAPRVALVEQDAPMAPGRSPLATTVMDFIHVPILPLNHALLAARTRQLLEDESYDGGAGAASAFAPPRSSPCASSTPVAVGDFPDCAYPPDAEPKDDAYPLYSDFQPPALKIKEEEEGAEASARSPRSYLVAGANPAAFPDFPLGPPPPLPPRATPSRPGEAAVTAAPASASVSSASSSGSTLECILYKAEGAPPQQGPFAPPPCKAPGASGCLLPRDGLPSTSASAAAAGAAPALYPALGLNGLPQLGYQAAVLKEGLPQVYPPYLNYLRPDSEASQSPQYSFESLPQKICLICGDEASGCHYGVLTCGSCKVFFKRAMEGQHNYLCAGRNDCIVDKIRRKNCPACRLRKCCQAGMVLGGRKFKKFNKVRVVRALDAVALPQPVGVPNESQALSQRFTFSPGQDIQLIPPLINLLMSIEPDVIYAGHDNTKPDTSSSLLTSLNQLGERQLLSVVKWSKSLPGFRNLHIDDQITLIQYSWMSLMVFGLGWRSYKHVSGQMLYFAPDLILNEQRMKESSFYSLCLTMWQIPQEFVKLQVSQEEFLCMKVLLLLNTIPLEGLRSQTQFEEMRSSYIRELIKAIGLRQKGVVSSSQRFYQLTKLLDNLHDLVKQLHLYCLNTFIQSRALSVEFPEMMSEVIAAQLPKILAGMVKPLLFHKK

Assay [16] can be described thus: qHTS assay to identify small molecule antagonists of the progesterone receptor (PR) signaling pathway - cell viability counter screen (AID 1346798). Further: nearly all actives have a fitted effect of over 50% in size. Further: potency means the concentration at half of the fitted maximal effect. The gist of the method:
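CellTiter-Glo luminescence; PR-UAS-bla HEK293T, 3,000 cells/well; compound + R5020, 16 hr, 37C/5% CO2; 30 min RT before read.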

A short description of assay [17]: qHTS assay to identify small molecule agonists of the progesterone receptor (PR) signaling pathway - cell viability counter screen (AID 1346799; calls by dose curve; further: nearly all actives have a fitted effect of over 45% in size; further: potency means the concentration at half of the fitted maximal effect). In short, it runs like this:
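In parallel with the beta-lactamase readout, cytotoxicity toward PR-UAS-bla HEK293T cells was measured by CellTiter-Glo luminescence following 16 hr compound incubation in 2% charcoal-stripped FBS medium.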

Assay [18] has as its target Thyrotropin-releasing hormone receptor (Homo sapiens) (UniProt P34981). Nature of the assay: qHTS assay to identify small molecule antagonists of the thyrotropin-releasing hormone receptor (TRHR) signaling pathway (AID 1346877; active means well fitted inhibition curve with a large enough effect in the repeat runs, not every such curve was filed as active; further: series mostly up to about 51 µM). The gist of the method: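 Calcium signal in dye-loaded TRHR/HEK293 cells; compounds added 5 min before TRH (1 nM final); fluorescence monitored 3 min at 1 s steps.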

Sequence of Thyrotropin receptor (Homo sapiens) (P16473 whole entry, looked up): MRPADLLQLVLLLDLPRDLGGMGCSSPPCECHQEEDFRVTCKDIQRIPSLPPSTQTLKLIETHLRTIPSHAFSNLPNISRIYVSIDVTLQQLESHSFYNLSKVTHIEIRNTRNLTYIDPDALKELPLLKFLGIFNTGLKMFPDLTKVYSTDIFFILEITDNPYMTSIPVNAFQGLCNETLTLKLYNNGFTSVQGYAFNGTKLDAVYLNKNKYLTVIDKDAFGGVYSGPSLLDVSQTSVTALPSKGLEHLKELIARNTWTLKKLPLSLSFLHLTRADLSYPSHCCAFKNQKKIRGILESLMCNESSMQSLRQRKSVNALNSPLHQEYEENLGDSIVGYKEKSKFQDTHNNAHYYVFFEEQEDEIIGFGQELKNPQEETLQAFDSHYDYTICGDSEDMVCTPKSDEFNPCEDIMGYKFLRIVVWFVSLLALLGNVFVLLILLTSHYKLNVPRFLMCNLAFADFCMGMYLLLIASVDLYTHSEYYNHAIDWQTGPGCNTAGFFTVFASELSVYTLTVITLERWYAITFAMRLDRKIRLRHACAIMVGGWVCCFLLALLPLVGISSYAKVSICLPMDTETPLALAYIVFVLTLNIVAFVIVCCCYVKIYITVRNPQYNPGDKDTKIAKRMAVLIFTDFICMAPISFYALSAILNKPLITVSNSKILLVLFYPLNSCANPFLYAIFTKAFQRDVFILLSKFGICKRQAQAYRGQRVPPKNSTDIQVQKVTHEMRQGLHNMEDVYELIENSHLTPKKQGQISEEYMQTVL
Sequence of Estrogen receptor (Homo sapiens) (P03372 whole entry, looked up): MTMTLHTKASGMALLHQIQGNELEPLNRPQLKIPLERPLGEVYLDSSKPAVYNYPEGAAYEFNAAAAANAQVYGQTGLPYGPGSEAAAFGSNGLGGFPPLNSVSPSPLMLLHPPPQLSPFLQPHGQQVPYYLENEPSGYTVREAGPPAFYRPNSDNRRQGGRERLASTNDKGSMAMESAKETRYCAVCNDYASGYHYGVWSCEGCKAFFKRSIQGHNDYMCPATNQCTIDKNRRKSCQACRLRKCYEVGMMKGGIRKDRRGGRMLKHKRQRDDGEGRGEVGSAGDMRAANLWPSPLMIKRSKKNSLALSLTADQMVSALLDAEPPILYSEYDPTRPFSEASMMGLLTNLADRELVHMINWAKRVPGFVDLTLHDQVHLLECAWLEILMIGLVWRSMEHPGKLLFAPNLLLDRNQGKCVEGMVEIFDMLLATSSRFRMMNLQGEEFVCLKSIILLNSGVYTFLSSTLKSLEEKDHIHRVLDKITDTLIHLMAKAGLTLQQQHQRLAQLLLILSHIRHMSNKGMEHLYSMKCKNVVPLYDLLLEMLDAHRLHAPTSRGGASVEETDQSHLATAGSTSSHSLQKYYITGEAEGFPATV
Sequence of Thyrotropin-releasing hormone receptor (Homo sapiens) (P34981 whole entry, looked up): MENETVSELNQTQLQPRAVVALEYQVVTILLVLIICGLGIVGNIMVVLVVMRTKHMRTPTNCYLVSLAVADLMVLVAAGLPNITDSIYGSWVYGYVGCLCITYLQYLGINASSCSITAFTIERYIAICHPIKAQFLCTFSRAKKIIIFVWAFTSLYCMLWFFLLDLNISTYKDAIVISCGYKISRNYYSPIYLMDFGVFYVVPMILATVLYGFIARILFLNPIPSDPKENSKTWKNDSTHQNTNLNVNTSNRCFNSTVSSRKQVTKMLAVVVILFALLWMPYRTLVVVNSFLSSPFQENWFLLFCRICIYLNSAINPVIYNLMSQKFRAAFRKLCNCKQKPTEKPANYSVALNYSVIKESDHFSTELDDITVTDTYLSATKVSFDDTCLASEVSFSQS

Regarding `ClC1=C(Cl)[C@]2(Cl)[C@H]3[C@H]([C@H]4C=C[C@H]3C4)[C@@]1(Cl)C2(Cl)Cl`, the Potency entry in [1], in assay [2], in assay [3], in assay [5], in assay [6] and in [7] was “inactive” in each case. Further, the Potency result in assay [8], in [9], in assay [11], in assay [12] and in assay [13] was “inactive” in each case. Moreover, the result in assay [4] and in assay [10] was inactive.

Regarding `Cc1cc(SCc2sc(-c3ccc(C(F)(F)F)c(F)c3)nc2C)ccc1OCC(=O)O`, the Potency entry in [1], in assay [3], in assay [6], in [7], in [8] and in assay [9] was “inactive” throughout. Also, the Potency result in assay [18], in assay [11] and in assay [13] was “inactive” each time. Also, the Potency in [2] was 15.4 µM (active); in assay [14], 13.7 µM (active); in [15] it was 17.2 µM (active); in assay [16], 19.3 µM (active); in [17], 8.63 µM (active).

In the case of `Cl/C=C\CCl`, the Potency entry in assay [1], in assay [2], in [14], in assay [5], in assay [6] and in assay [7] was “inactive” throughout. For the same compound, the Potency entry in assay [15], in assay [16], in assay [17], in assay [8], in assay [9] and in assay [12] was “inactive” in each case. Also, the Potency result in assay [13] is “inactive”. In addition, the compound was called inactive in assay [4] and in assay [10].

As for `Oc1ccccc1Br`, the Potency result in assay [1], in [2], in assay [14], in assay [3], in assay [6] and in assay [7] was “inactive” in each case. For the same compound, the Potency entry in assay [15], in assay [16], in [17], in assay [8], in [9] and in [12] was “inactive” each time. Further, the Potency entry in [13] was “inactive”. For the same compound, the call in assay [10] was inactive.

As to `Nc1ccccc1C(=O)OC/C=C/c1ccccc1`, the Potency entry in [1], in assay [5], in [6], in assay [16], in [17] and in assay [8] was “inactive” each time. Besides, the Potency result in [9], in assay [18], in [11], in [12] and in [13] was “inactive” each time. The Potency was 21.7 µM (active) in assay [2], 12.2 µM (active) in assay [3] and 27.4 µM (active) in assay [15]. In addition, the result in assay [4] and in [10] was inactive.

As to `Fc1ccc(Oc2ccnc3cc(Cl)cc(Cl)c23)cc1`, the Potency result in assay [1], in [2], in assay [14], in assay [6], in assay [7] and in [16] was “inactive” in each case. Also, the Potency result in [8], in [9] and in assay [13] was “inactive” in each case. Further, the compound was called inactive in assay [4] and in assay [10].

Consider `COc1ccc(N)cc1N`, for which the Potency entry in [1], in [7], in assay [15], in [16], in [17] and in [18] was “inactive” each time. For the same compound, the Potency entry in assay [11] and in assay [13] was “inactive” throughout. Moreover, the Potency in assay [2] is 7.08 µM (active) and 13.1 µM (active); in assay [14], 22.4 µM (active); in assay [6], 63.1 µM (active); in [8] it was 7.14 µM (active) and 21 µM (active); in assay [9], 7.14 µM (active) and 11.8 µM (active); in assay [12], 50.1 µM (active).

For `OC(Cc1ccccc1Cl)(Cn1cncn1)C1(Cl)CC1` (stereo not drawn), the Potency entry in assay [1], in [2], in assay [3], in assay [5], in assay [6] and in assay [7] was “inactive” throughout. Also, the Potency result in [8], in assay [9] and in [13] was “inactive” throughout. For the same compound, the outcome in [4] and in assay [10] was inactive.
